Experiments:
Assay in all cases: thermal shift delta Tm vs DMSO control; higher = stronger stabilization (binding)
Details in all cases: 12.5 µM; protein concentration 2 µM
[1] = test system: LOC_OS02G45750-cb003
How it was run: (§1)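 Heating from 25°C to 95°C at 0.05°C/s, fluorescence was recorded for 19.5 μl wells of 2 μM E. coli-expressed, purified rice kinase domain in 100 mM potassium phosphate pH 7.5, 150 mM NaCl, 10% glycerol and 5 × SYPRO Orange with compound in DMSO. Boltzmann fits gave melting temperatures for this differential scanning fluorimetry assay. The shift reported is the mean of three replicates against the DMSO-only protein.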

[2] = test system: LOC_OS02G54510-cb004
How it was run: as §1

[3] = test system: LOC_OS03G04050-cb001
How it was run: as §1

[4] = test system: LOC_OS03G12390-cb001
How it was run: as §1

[5] = test system: LOC_OS03G27990-cb004
How it was run: as §1

[6] = test system: LOC_OS03G50450-cb001
How it was run: as §1

[7] = test system: LOC_OS03G50810-cb003
How it was run: as §1

[8] = test system: LOC_OS04G35114-cb001
How it was run: as §1

[9] = test system: T1, LOC_OS04G38480-cb003
T1 sequence (whole entry): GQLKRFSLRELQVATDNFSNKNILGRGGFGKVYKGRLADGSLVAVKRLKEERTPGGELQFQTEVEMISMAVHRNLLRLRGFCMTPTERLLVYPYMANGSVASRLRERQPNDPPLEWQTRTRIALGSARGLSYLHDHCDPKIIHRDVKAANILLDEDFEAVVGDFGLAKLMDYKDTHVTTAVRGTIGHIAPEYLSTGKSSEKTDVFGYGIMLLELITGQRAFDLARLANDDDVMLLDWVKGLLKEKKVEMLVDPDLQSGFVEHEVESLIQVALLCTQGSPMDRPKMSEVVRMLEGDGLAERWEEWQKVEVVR
How it was run: as §1

[10] = test system: T2, LOC_OS04G41100-cb001
T2 sequence (whole entry): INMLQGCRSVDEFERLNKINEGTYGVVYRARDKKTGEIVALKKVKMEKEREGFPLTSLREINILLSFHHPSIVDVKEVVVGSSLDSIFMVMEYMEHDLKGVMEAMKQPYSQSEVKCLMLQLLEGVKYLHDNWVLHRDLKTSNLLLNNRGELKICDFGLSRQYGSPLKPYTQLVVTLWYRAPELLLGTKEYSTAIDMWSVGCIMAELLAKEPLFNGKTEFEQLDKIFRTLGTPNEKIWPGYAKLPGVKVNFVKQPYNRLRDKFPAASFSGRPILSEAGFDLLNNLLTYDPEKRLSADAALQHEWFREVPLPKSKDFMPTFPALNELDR
How it was run: as §1

[11] = test system: LOC_OS04G57630-cb004
How it was run: as §1

[12] = test system: LOC_OS05G07850-cb002
How it was run: as §1

[13] = test system: LOC_OS05G16824-cb004
How it was run: as §1

[14] = test system: LOC_OS05G28520-cb001
How it was run: as §1

[15] = test system: LOC_OS05G30820-cb001
How it was run: as §1

[16] = test system: LOC_OS05G43570-cb004
How it was run: as §1

[17] = test system: LOC_OS06G16330-cb003
Chain of LOC_OS06G16330-cb003 (as listed by the source): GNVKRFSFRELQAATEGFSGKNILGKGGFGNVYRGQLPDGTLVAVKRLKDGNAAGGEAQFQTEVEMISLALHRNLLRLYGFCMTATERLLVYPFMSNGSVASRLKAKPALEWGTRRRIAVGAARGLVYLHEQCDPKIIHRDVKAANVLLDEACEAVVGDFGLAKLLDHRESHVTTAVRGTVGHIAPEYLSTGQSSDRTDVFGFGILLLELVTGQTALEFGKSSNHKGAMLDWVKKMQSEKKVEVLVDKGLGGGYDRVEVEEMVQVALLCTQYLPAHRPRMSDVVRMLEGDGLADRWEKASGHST
How it was run: as §1

[18] = test system: T3, LOC_OS06G22820-cb001
T3 sequence (whole entry): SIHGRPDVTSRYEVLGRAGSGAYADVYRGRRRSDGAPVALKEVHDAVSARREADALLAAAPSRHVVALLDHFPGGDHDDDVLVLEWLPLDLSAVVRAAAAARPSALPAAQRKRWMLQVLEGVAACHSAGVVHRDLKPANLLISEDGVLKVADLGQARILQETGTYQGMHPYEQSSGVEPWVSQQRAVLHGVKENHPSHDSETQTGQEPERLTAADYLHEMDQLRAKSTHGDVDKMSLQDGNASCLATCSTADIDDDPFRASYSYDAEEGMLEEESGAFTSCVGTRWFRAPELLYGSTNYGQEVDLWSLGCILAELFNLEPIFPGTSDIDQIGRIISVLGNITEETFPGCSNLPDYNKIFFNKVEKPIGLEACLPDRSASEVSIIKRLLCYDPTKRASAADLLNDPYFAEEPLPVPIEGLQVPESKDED
How it was run: as §1

[19] = test system: LOC_OS07G06570-cb004
How it was run: as §1

[20] = test system: LOC_OS07G07230-cb001
How it was run: as §1
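Also: purified Escherichia coli-expressed rice kinase domain construct.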

SMILES | thermal shift delta Tm [1] | thermal shift delta Tm [2] | thermal shift delta Tm [3] | thermal shift delta Tm [4] | thermal shift delta Tm [5] | thermal shift delta Tm [6] | thermal shift delta Tm [7] | thermal shift delta Tm [8] | thermal shift delta Tm [9] | thermal shift delta Tm [10] | thermal shift delta Tm [11] | thermal shift delta Tm [12] | thermal shift delta Tm [13] | thermal shift delta Tm [14] | thermal shift delta Tm [15] | thermal shift delta Tm [16] | thermal shift delta Tm [17] | thermal shift delta Tm [18] | thermal shift delta Tm [19] | thermal shift delta Tm [20]
COc1cc(N2CCC(N3CCN(C)CC3)CC2)ccc1Nc1ncnc(Nc2ccccc2S(=O)(=O)C(C)C)n1 | 1.85 °C | 0.1 °C | 0.24 °C | 1.69 °C | 0.28 °C | 0.36 °C | 0.99 °C | 0.74 °C | 1.16 °C | 0.34 °C | -0.16 °C | 9.97 °C | -1.84 °C | 0.49 °C | 0.53 °C | 0.45 °C | 2.65 °C | 0.91 °C | 1.77 °C | 0.45 °C
Cc1ccc([N+](=O)[O-])cc1S(=O)(=O)N(C)/N=C/c1cnc2ccc(Br)cn12 | 1.33 °C | 0.35 °C | 0.72 °C | 0.02 °C | 0.5 °C | 0.64 °C | 0.47 °C | 1.17 °C | 3.16 °C | 1.09 °C | 1.58 °C | 1.88 °C | 3.43 °C | 1.13 °C | 0.85 °C | 1.49 °C | 7.74 °C | 0.41 °C | 1.41 °C | 0.94 °C
COc1cc2nccc(Oc3ccc(NC(=O)NC4CC4)c(Cl)c3)c2cc1C(N)=O [Lenvatinib (E7080)] | 0.65 °C | 0.49 °C | 0.79 °C | -0.1 °C | 0.31 °C | 0.39 °C | 0.26 °C | 1.09 °C | 0.48 °C | 0.18 °C | 1.31 °C | 3.32 °C | -2.91 °C | 0.18 °C | 0.7 °C | 0.32 °C | 1.75 °C | 0.98 °C | 0.84 °C | 0.35 °C
CN1CCCN(C(=O)c2cccc(-c3ccc(/C=C4/C(=O)Nc5ccc(Cl)cc54)o3)c2)CC1 | 5.04 °C | 0.59 °C | 0.65 °C | 3.37 °C | 1.12 °C | 0.49 °C | 2.85 °C | 4.61 °C | 2.24 °C | 1.74 °C | 2.23 °C | 6.78 °C | 4.08 °C | 1.14 °C | 0.63 °C | 0.58 °C | 1.36 °C | 0.37 °C | 2.41 °C | 0.77 °C
Cc1ccc(NC(=O)Nc2cc(C(F)(F)F)ccc2F)cc1Nc1ccc2c(c1)NC(=O)/C2=C\c1ccc[nH]1 | 0.48 °C | -0.12 °C | 1.3 °C | 1.34 °C | 0.77 °C | 1.31 °C | 1.99 °C | -0.61 °C | -1.28 °C | 0.8 °C | 0.83 °C | 1.9 °C | 2.11 °C | 0.81 °C | 0.73 °C | 1.98 °C | 1.54 °C | 1.12 °C | -0.24 °C | 1.34 °C
CN1c2ccccc2C(=O)Nc2cnc(Nc3ccc(N4CCC(O)CC4)cc3)nc21 | 5.71 °C | 2.78 °C | 0.24 °C | 2.56 °C | 1.24 °C | -0.12 °C | 2.29 °C | 3.85 °C | 3.65 °C | 0.15 °C | 2.68 °C | 11.7 °C | 3.76 °C | 0.16 °C | 1.15 °C | 0.33 °C | 8.37 °C | 0.43 °C | 0.89 °C | 1.4 °C
C[C@@H](Oc1cc(-n2cnc3ccc(CN4CCN(C)CC4)cc32)sc1C(N)=O)c1ccccc1C(F)(F)F | 0.36 °C | -0.15 °C | 0.2 °C | -0.35 °C | -0.09 °C | -0.03 °C | 0.55 °C | 2.11 °C | 0.27 °C | 0.39 °C | 1.23 °C | 2.4 °C | -4.79 °C | -0.16 °C | 0.61 °C | 0.21 °C | 2.19 °C | 0.97 °C | 1.02 °C | 0.47 °C
CN1CCN(c2ccc3nc(-c4c(N)c5c(F)cccc5[nH]c4=O)[nH]c3c2)CC1 [Dovitinib (TKI258) Lactate] | 16.7 °C | 2.48 °C | 1.03 °C | 5.56 °C | 8.6 °C | 5.37 °C | 7.48 °C | 10 °C | 3.95 °C | 1.24 °C | 4.11 °C | 8.85 °C | 14.8 °C | 1.89 °C | 1.87 °C | 0.71 °C | 8.12 °C | 0.62 °C | 1.96 °C | 0.72 °C
COc1cc2ncnc(Oc3cccc(NC(=O)Nc4cc(C(C)(C)C(F)(F)F)on4)c3)c2cc1OC | 0.81 °C | 1.05 °C | 0.36 °C | 0.21 °C | 0.47 °C | 0.59 °C | 0.19 °C | 0.57 °C | 0.16 °C | 0.2 °C | 0.6 °C | 2.95 °C | -2.76 °C | 0.72 °C | 0.54 °C | 0.45 °C | 0.19 °C | 0.58 °C | 1.77 °C | 0.79 °C
Nc1ncnc2c1c(-c1cnc3[nH]ccc3c1)nn2C1CCCC1 | 2.27 °C | 3.34 °C | 0.54 °C | 5.27 °C | 1.19 °C | 0.86 °C | 0.88 °C | 4.32 °C | 1.28 °C | 0.51 °C | 0.91 °C | 4.79 °C | 1.22 °C | 0.54 °C | 0.76 °C | 1.19 °C | 3.18 °C | 0.34 °C | 0.72 °C | 0.21 °C
O=C(Nc1nccs1)C(c1cc(F)ccc1O)N1Cc2ccccc2C1=O (stereo not given) | 0.19 °C | 0.2 °C | -0.02 °C | -0.36 °C | 0.06 °C | -0.38 °C | 0.01 °C | 0.12 °C | 0.41 °C | 0.1 °C | 0 °C | -0.08 °C | -0.86 °C | 0.12 °C | 0.61 °C | -0.04 °C | -0.29 °C | 0.38 °C | 1.35 °C | 0.63 °C
C[C@@H](Oc1cc(-c2cnn(C3CCNCC3)c2)cnc1N)c1c(Cl)ccc(F)c1Cl | 5.46 °C | 0.63 °C | 0.35 °C | 1.31 °C | 0.48 °C | 0.08 °C | 2.49 °C | 5.73 °C | 3.79 °C | 0.57 °C | 3.33 °C | 9.7 °C | 4.65 °C | 0.26 °C | 0.39 °C | 0.21 °C | 10.8 °C | 0.95 °C | 0.69 °C | 0.31 °C
c1cncc(CN2CCC(n3ncc4c(N5CCOCC5)nc(-c5ccc6[nH]ccc6c5)nc43)CC2)c1 | 0.03 °C | -0.13 °C | 0.22 °C | -0.05 °C | 0.01 °C | 0.14 °C | 0.65 °C | 0.3 °C | 0.67 °C | 0.58 °C | 0.55 °C | 0.6 °C | -2.75 °C | 0.6 °C | 0.62 °C | -0.19 °C | -0.3 °C | 0.42 °C | 0.64 °C | 0.16 °C
CC1(C)OCCn2c1nc1c(N3CCOCC3)nc(-c3cnc(N)nc3)nc12 | -0.63 °C | 0.42 °C | 0.09 °C | -0.14 °C | 0.19 °C | 0.18 °C | 0.33 °C | 0.39 °C | 0.75 °C | -0.13 °C | 0.29 °C | 1.01 °C | -0.61 °C | 0.5 °C | 0.57 °C | 0.76 °C | 2.07 °C | 0.14 °C | 1.2 °C | 0.43 °C
